Test results: PubChem BioAssay (NCI)
Values joined by “and” are separate entries in the source; they are usually repeats but may differ in a detail not shown here. Identical values can stand only once. This is part of a sample that, as a whole, favours compounds with a hit. Of some 83,000 tested, about 20% had one in any assay.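 A percent growth of 40 corresponds to 60% growth inhibition; 0 means no net growth; -100 means all cells died. Active threshold: below 10.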 A number with no mark means an inactive call. Active and inactive are the calls of the source.

system: LOX IMVI melanoma; test: NCI-60 one-dose screen, 48 h (100 = growth as untreated, 0 = no growth, -100 = all killed); conditions: 10 µM
Experimental: Growth inhibition of the LOX IMVI human tumor cell line is measured as a screen for anti-cancer activity. Cells are grown in 96 well plates and exposed to the test compound for 48 hours. Compounds are tested at a single concentration, which is 10^-5 M for most compounds. The reported endpoint is percent growth (GI% or GIPRCNT), where numbers from 0 - 100% represent growth inhibition, and numbers from -100% - 0 represent cell death. For example, a value of 40 represents 60% growth inhibition. A value of 0 means no net growth occurred over the course of the experiment. A value of -40 indicates 40% of cells at the beginning of the experiment died by the end of the experiment. A value of -100 means all cells are dead at the end of the experiment.
NCI-60 Human Tumor Cell Lines Screen was performed using the standard one-dose NCI protocol, which is described in more detail at https://dtp.cancer.gov/discovery_development/nci-60/default.htm.
Compounds with GIPRCNT values below 10 were considered active. Activity score was based on GIPRCNT using the following formula: […]
Score is 0 for GIPRCNT values of 100 or above, 50 for GIPRCNT values of 0, and 100 for GIPRCNT values of -100.

Compound	growth
S=c1nc[nH]c2nc[nH]c12	9.56% (active)

same assay, conditions: 10 µM unless noted

Compound	growth
N#Cc1c[nH]n2ccnc12	96.1%
CCOC(=O)C1=CC(=O)CC(C)(C)O1	103% and 107%
COc1ccc(CCNC(=S)NN)cc1OC	103%
Cc1cccc(Cl)c1N	98.6%
CN(C)CC(CN(C)C)C(O)c1ccccc1 (stereo not given)	97.8%
COc1cc(NCCCCCCCNC(C)C)c2nccc(C)c2c1	92.5% and 54.7%
COc1cc2c(cc1O)C(=O)CCCC2	90.8%
O=[N+]([O-])c1ccc(NC(c2ccccc2)c2ccc3cccnc3c2O)cc1 (stereo not given)	9.64% (active)
Cc1ccc(N)cc1S(=O)(=O)O	105% and 109%
OC(CC(c1ccccc1)c1cccc2ccccc12)(c1ccccc1)c1ccccc1 (stereo not given)	80.5% and 74.8%
Cc1c(Cl)cc(Cl)c(N)c1Cl	99%
O=C(O)C(Cc1ccc(OS(=O)(=O)Cc2ccccc2)cc1)NS(=O)(=O)Cc1ccccc1 (stereo not given)	98%
Clc1ccc2sc(-c3ccccc3)nc2c1	101%
O=C1C=CC(n2cc(F)c(=O)[nH]c2=O)O1 (stereo not given)	54.8%
Nc1nc(-c2ccccn2)cc(-c2cc(-c3ccccn3)nc(N)n2)n1	96.5%
Cn1c(N)c(N=O)c(=O)n(C)c1=O	100%
Cc1ccc(S(=O)(=O)n2ccnc2)cc1	95.5%
COc1ccc(COC=O)cc1	100%
CC(=O)c1cc2ccccc2o1	95.3%

Compound	growth
CC(=O)c1cccc(OC(=O)c2ccccc2)c1	87.4%
O=C(O)COc1ccccc1F	96.5%
COc1ccc2oc3cc(NCCN(C)C)ccc3c(=O)c2c1	83% and 58.2%
CC1OS(=O)OC1C (stereo not given)	94.1% and 91.6%
O=C1C=CC[C@H](/C=C/c2ccccc2)O1	5.77% (active) and -35.8% (active)
CCC(=O)Oc1ccc(OCc2ccccc2)cc1	88.8% and 84.7%
O=c1ccn2c(n1)OC1CC2OC1COC(c1ccccc1)(c1ccccc1)c1ccccc1 (stereo not given)	105%
COC1C(OC(N)=O)C(O)C(Oc2ccc3c(O)c(NC(=O)c4ccc(O)c(CC=C(C)C)c4)c(=O)oc3c2C)OC1(C)C (stereo not given)	99.7% and 98.4%
O=c1[nH]c(=O)c2[nH]c(=O)[nH]c2[nH]1	102%
O=COCCCc1ccccc1	99%
O=C1C=CC(=O)N1Cc1ccco1	76.6%
Cc1cc(Cl)nc(Nc2ccccc2)n1	97%
Nc1ccc(Cl)c(S(=O)(=O)O)c1	97.5%
O=P(O)(O)OC1C(OP(=O)(O)O)C(OP(=O)(O)O)C(OP(=O)(O)O)C(OP(=O)(O)O)C1OP(=O)(O)O.[Cu+2] (stereo not given)	69.7%
O=C(O)c1ccc2c3ccc(C(=O)O)c4c(C(=O)O)ccc(c5ccc(C(=O)O)c1c25)c43	92.7%
CSc1nc(N)c(N)c(N)n1	101%
CCOP(=O)(OCC)/C(C#N)=C/c1c(C)[nH]c2ccccc12	89.7%
COc1ccc(/C=C/C(=O)O)cc1OC	100% and 98.9%
CC(C)(C)C1=CC(=O)C(C(C)(C)C)=CC1=O	91.6% and 99.5%

same assay, conditions: 50 µM

Compound	growth
S=c1nc[nH]c2nc[nH]c12	6.96% (active)
